Screening data deposited in PubChem BioAssay by several laboratories.
Sampled rows, rich in hits. Any-hit rate of the full collection: about 3.8%.
ADAM17 inh – ADAM17 inhibitors, primary screen, biochemical, QFRET; AID 720648, 2013; Disintegrin and metalloproteinase domain-containing protein 17 (Homo sapiens), P78536; recombinant ADAM17, EDANS/DABCYL FRET peptide cleavage; inhibition, % at 6.95 µM; hit rate 0.83% among 370,000;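 active means inhibition above the mean of compounds lying between control limits plus 3 SD, set per campaign, cut at about 8.5% in these data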;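 further: 0% = DMSO-only wells as the low control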
KLK7 zymogen act – proKLK7 zymogen activators, primary screen, biochemical, fluorescence intensity; Kallikrein-7 (Homo sapiens), P49862; purified proKLK7, EDANS-DABCYL substrate fluorescence; 100% is mature enzyme control, 0% vehicle; activation, % at 7 µM; hit rate 0.9% among 370,000; AID 652039, 2013;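 active means activation above the mean of all tested compounds plus 3 SD, computed per campaign excluding outliers beyond control limits, cut at about 13% in these data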
ADAM10 inh – human ADAM10 inhibitors, primary screen, biochemical, QFRET, HTS; recombinant ADAM10, EDANS/DABCYL FRET peptide cleavage, 3 h; inhibition, % at 7 µM; hit rate 0.62% among 370,000; AID 720582, 2013;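 active means inhibition above a per-campaign cutoff equal to the mean of compounds falling between control-based bounds plus 3 SD, cut at about 20% in these data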;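 further: 0% = DMSO wells while the 100% control is not disclosed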
Target sequence (O14672 214-748 limits assumed): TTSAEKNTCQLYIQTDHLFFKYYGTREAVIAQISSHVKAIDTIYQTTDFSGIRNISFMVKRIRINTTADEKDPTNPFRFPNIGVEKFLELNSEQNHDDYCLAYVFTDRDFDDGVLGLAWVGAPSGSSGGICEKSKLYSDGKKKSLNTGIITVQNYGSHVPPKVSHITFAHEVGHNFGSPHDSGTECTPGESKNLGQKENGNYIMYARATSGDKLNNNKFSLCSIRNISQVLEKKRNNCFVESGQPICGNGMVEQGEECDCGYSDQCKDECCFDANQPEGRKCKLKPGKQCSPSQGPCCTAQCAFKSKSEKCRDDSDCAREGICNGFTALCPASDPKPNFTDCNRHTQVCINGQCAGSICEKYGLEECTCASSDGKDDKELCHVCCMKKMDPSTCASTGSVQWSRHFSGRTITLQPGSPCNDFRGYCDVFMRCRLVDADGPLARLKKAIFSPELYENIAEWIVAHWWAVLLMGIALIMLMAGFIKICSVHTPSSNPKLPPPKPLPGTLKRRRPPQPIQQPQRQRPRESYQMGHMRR
FGF22 binding – binders of human FGF22 protein, primary screen, FGF22 synaptogenesis inhibitor project, biophysical, thermal shift, single point; Fibroblast growth factor 22 (Homo sapiens), Q9HCT0; recombinant FGF22 thermal shift, SYPRO orange fluorescence; percent of sucrose octasulfate shift, DMSO zero; activity (Tm shift, normalised), % at 9.99 µM; hit rate 1.5% among 340,000; AID 651658, 2012;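 active means mean Tm shift, scaled 0 neutral to 100 positive control, at about 1.3% or above, every replicate too, limit read from the data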
Ecoli rRNA inh – reduced GFP signal of wild-type E. coli, primary screen, bacterial rRNA inhibitor project, GFP/RFP fluorescence, OD600, single point; E. coli WT GFP vs humanized-ribosome RFP mutants, 24 h; active compounds read low; DMSO median 0, no signal -100; GFP signal change (wild-type ribosome), % (test concentration not listed); hit rate 1.6% among 350,000;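 active means significant combined selectivity score with lowered wild-type GFP, culture density cut under 30%, mutant RFP and density less affected; inactive means any of these conditions unmet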
* = called active by the depositor; i = inactive; nt = no result given.

SMILES	ADAM17 inh	KLK7 zymogen act	ADAM10 inh	FGF22 binding	Ecoli rRNA inh
COc1ccc(S(=O)(=O)N(C)C[C@@H]2Oc3ccc(N(C)C)cc3C(=O)N([C@@H](C)CO)C[C@H]2C)cc1	nt	nt	nt	-0.3	-2.3
COc1cccc(-c2ccc3c(c2)O[C@H](CN(C)C(=O)C2CC2)[C@H](C)CN([C@@H](C)CO)S3(=O)=O)c1	nt	nt	nt	0.1	-5.1
Cc1ccc2nc(SCC(=O)Nc3ccc(F)cc3F)[nH]c2c1	2.9	-0.1	0.5	nt	nt
CCCNC(=O)C[C@H]1CC[C@H]2[C@@H](COC[C@H](O)CN2C(=O)Nc2cccc(Cl)c2)O1	nt	nt	nt	0.0	-61.3
C=CC(=O)Nc1sc2c(c1C(N)=O)CCCC2	-1.5	0.5	-4.8	-0.2	-3.6
COc1ccc(S(=O)(=O)N(C)CC(=O)NCCN2CCOCC2)cc1Cl	-3.2	-0.9	-6.7	-0.2	6.4
C[C@@H]1CN([C@@H](C)CO)C(=O)Cc2cc(NC(=O)CCCCCC(=O)Nc3ccccc3N)ccc2O[C@@H]1CN(C)CC1CC1	nt	nt	nt	0.2	0.7
S=C(NCCCn1ccnc1)Nc1ccc(Cl)cc1Cl	-58.0	-0.5	-7.9	0.0	-22.6*
Cc1cc(/C=N/N2CCN(C)CC2)c(C)n1-c1ccccc1F	-5.6	-0.4	-10.1	43.8*	8.4
Cc1ccc(CNS(=O)(=O)c2ccc3c(c2)NC(=O)C(C)S3)cc1 (stereo unspecified)	1.6	0.2	3.0	0.0	-33.8*
COc1ccc2c3c(n(C)c2c1)[C@@H](CO)N(C(=O)NC1CCCC1)CC31CN(C)C1	nt	nt	nt	nt	2.2
CC1(Cc2ccc(C(F)(F)F)nc2)C(=O)Nc2cc(-c3ccccc3Cl)ccc21 (stereo unspecified)	-0.6	0.3	-5.5	43.1*	-0.5
O=C(CSc1nnc2ccccn12)c1ccc(Cl)cc1	0.5	0.1	0.3	43.2*	-5.2
COC(=O)C[C@@H]1C=C[C@H](NC(=O)Nc2ccc(C(F)(F)F)cc2)[C@@H](CO)O1	nt	nt	nt	0.0	3.6
Cc1ccccc1CN(C)CC(=O)Nc1cccc(S(=O)(=O)N(C)c2ccccc2)c1	4.4	0.4	8.5	-0.2	-20.6*
Cc1ccc(S(=O)(=O)N(C)C[C@H]2Oc3ncc(-c4ccccc4)cc3C(=O)N([C@@H](C)CO)C[C@H]2C)cc1	nt	nt	nt	-0.3	-4.5
O=C(C[C@H]1C=C[C@@H](NC(=O)Nc2cc(F)ccc2F)[C@H](CO)O1)NCc1ccncn1	nt	nt	nt	0.0	2.5
NC(=O)c1c(C(F)(F)F)cc(-c2ccccc2)nc1NCCO	-136.5	7.0	-437.6	nt	nt
CCCNC(=O)N(C)C[C@H]1Oc2cc(-c3cccnc3)ccc2S(=O)(=O)N([C@@H](C)CO)C[C@H]1C	nt	nt	nt	-0.4	0.7
C[C@H](CO)N1C[C@H](C)[C@@H](CN(C)Cc2ccc(F)cc2)Oc2ncc(C3=CCCC3)cc2C1=O	nt	nt	nt	-0.1	-4.4
CCC(=O)N1CC2(CN(Cc3nccs3)C2)c2c(n(C)c3cc(OC)ccc23)[C@@H]1CO	nt	nt	nt	nt	1.4
O=C(c1cc(S(=O)(=O)N2CCOCC2)c(Cl)cc1Cl)N1CCN(S(=O)(=O)c2cccc(F)c2)CC1	-1.8	0.3	-3.9	42.9*	3.4
CN(C)c1ccc(C2Nc3ccccc3C(=O)N2CCCN2CCOCC2)cc1 (stereo unspecified)	-74.8	0.1	-183.6	-0.1	8.4
CN1CCN(C(=O)CSc2cc(=O)n(C)c3ccccc23)CC1	-3.7	0.2	-8.3	43.5*	10.1
CCc1cc2c(nc1CC)CCCN2S(=O)(=O)c1ccccc1C	-3.6	0.1	-2.7	41.6	-49.6
SMILES	ADAM17 inh	KLK7 zymogen act	ADAM10 inh	FGF22 binding	Ecoli rRNA inh
CCCCn1nc2cc(C(=O)NC[C@@H]3CCCO3)ccc2c1OCC	-228.2	7.3	i	0.1	7.2
N#CCSc1nnc(COc2cccc3ccccc23)n1-c1ccccc1	-1.6	0.0	1.2	nt	nt
Fc1ccc(F)c(C2=NNC(=NCC3CCCO3)SC2)c1 (stereo unspecified)	-23.6	-0.2	-64.5	43.1*	-13.9
CCCCCCCn1c(=N)n(CC(O)c2ccco2)c2ccccc21 (stereo unspecified)	-2.2	0.0	0.2	43.7*	-39.2
CCCCc1cc(=O)oc2cc(OCC(=O)N(CC)CC)c(Cl)cc12	-4.5	-0.5	-28.1	-0.2	-10.6
O=C(Cc1ccc(Cl)cc1Cl)Nc1ccncc1	-3.2	0.5	-0.1	0.0	-24.7*
O=C(C[C@H]1C=C[C@@H](NC(=O)C2CC2)[C@@H](CO)O1)NCC1CC1	nt	nt	nt	0.0	4.9
O=C(NN(c1ccccc1)c1ccccc1)c1ccc([N+](=O)[O-])o1	0.7	0.1	6.6	41.6	-28.8*
Nc1nonc1N/N=C/c1c(O)ccc2ccccc12	2.7	-0.9	14.3	0.0	-44.2
CC(=O)Nc1ccc2nc(-c3cccn3C)[nH]c2c1	-13.1	1.1	-20.2	0.1	3.7
COc1ccc(-c2cccc(NC(=O)c3ccco3)c2)nn1	-2.8	-0.1	-2.2	-0.2	-2.6
Cc1ccc(OCCN2CCN(CC(O)Cn3c4ccccc4c4ccccc43)CC2)cc1 (stereo unspecified)	-1.2	0.2	1.3	nt	nt
C=CCNC(=O)/C(C#N)=C/c1ccc2c(c1)OCCO2	-2.8	0.2	-19.2	43.5*	-8.7
O=C(NCc1ccco1)c1ccc(F)c(S(=O)(=O)N2CCCCC2)c1	-1.1	-0.5	2.7	43.0*	-7.8
O=C(/C=C/c1ccc(Cl)cc1)NC(=S)Nc1ccccc1C(=O)O	-2.2	0.5	-5.4	0.2	-18.1*
CCn1c2ccccc2c2cc(NC(=O)CSc3nnnn3-c3ccccc3)ccc21	-4.2	3.1	-5.1	nt	nt
COc1cccc(/C=N/NC(=O)CNC(=O)C2COc3ccccc3O2)c1O (stereo unspecified)	-7.7	-15.5	-31.4	-0.1	-19.7*
CS(=O)(=O)N1CCN(c2ccc(NC(=S)NC(=O)c3cccs3)cc2)CC1	-2.5	0.1	-9.7	43.9*	5.4
CC(NC(=O)c1ccccc1N)c1ccccc1 (stereo unspecified)	-91.0	4.2	-273.9	43.0*	9.9
